A short description of assay [1]: qHTS assay to identify small molecule agonists of the estrogen receptor alpha (ER-alpha) signaling pathway in the presence of an antagonist - cell viability counter screen (AID 1259386).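 Note: series mostly up to about 92 µM; cells exposed to compounds for 22 h at 37 °C before the viability read; nearly all actives have a fitted effect of over 30% in size.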 Summed up:
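VM7Luc4E2, stripped-serum pre-culture 5 d; 24hr plating; +ICI-182,780 10.0nM final; cpds 15 conc, 22hr, 37C/5% CO2; CellTiter-Fluor added at 21hr, fluorescence 1hr later.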
On the technique in general: qHTS replaces the single test concentration by a dilution series.

Assay [2] addresses Progesterone receptor (Homo sapiens) (UniProt P06401). Briefly: qHTS assay to identify small molecule agonists of the progesterone receptor (PR) signaling pathway (AID 1346784; calls by dose curve; note: nearly all actives have a fitted effect of over 30% in size). A digest of the protocol: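 Agonist mode, quantitative HTS format in a HEK 293T line expressing a UAS-controlled beta-lactamase reporter; 16 hr compound exposure at 37C in 2% charcoal-stripped FBS, then LiveBLAzer B/G FRET fluorescence.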

Assay [3] shares this target. Briefly: qHTS assay to identify small molecule antagonists of the progesterone receptor (PR) signaling pathway (AID 1346795; active = well fitted inhibition curve with a large enough effect in the signal ratio in the repeat runs, not every such curve was filed as active; the % refers to the signal ratio). A digest of the protocol: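 HEK293T PR-UAS-bla reporter cells in charcoal-stripped serum (2%) received compound after a 6 hr settling period, followed by R5020 agonist at 1 nM final; 16 hr incubation preceded the FRET substrate step and fluorescence measurement.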

Assay [4] can be described thus: qHTS assay to identify small molecule antagonists of the progesterone receptor (PR) signaling pathway - cell viability counter screen (AID 1346798). Note: series mostly up to about 92 µM; nearly all actives have a fitted effect of over 50% in size. Summed up: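 Same-well multiplex: after 16 hr at 37C with compound and R5020 stimulation, HEK293T cells carrying a UAS-bla reporter received LiveBLAzer substrate (2 hr RT), then CellTiter-Glo (30 min RT) for luminescent viability.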

Assay [5] is described as follows: qHTS assay to identify small molecule agonists of the progesterone receptor (PR) signaling pathway - cell viability counter screen (AID 1346799; calls by dose curve; note: nearly all actives have a fitted effect of over 45% in size). Summed up:
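Counter screen for cytotoxicity: compound-treated PR-UAS-bla HEK293T cells (16 hr, 37C, 5% CO2) were assayed with CellTiter-Glo, luminescence measured after 30 min at room temperature.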

The nature of assay [6]: qHTS assay to identify small molecule antagonists of the TGF-beta/Smad signaling pathway - cell viability counter screen (AID 1346824). Note: nearly all actives have a fitted effect of over 50% in size. Summed up: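 Cytotoxicity counter-screen run in the same wells as the beta-lactamase Smad reporter read: CellTiter-Glo luminescence after 30 min at room temperature. HEK 293T SBE-bla cells had 5 hr compound exposure at 37 C with TGF-beta1 (0.25 ng/mL stock).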

Assay [7] is described as follows: qHTS assay to identify small molecule agonists of the TGF-beta/Smad signaling pathway - cell viability counter screen (AID 1346829). Note: top concentration of the series differs between compounds; nearly all actives have a fitted effect of over 45% in size. A digest of the protocol:
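CellTiter-Glo luminescence readout; SBE-bla HEK 293T cells, overnight plating, compound 5 hr at 37 C/5% CO2, then bla substrate 2 hr RT, then CellTiter-Glo 30 min RT.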

Assay [8] addresses Thyrotropin-releasing hormone receptor (Homo sapiens) (UniProt P34981). The assay is described as follows: qHTS assay to identify small molecule antagonists of the thyrotropin-releasing hormone receptor (TRHR) signaling pathway (AID 1346877; active = well fitted inhibition curve with a large enough effect in the repeat runs, not every such curve was filed as active; note: series mostly up to about 51 µM). Summed up:
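Intracellular calcium fluorescence, read kinetically every second over 3 min, reports TRH-evoked signalling in HEK293 cells carrying TRHR. Test compounds were added 5 min ahead of a 1 nM TRH challenge.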

For assay [9] the target is unchanged. The assay is described as follows: qHTS assay to identify small molecule agonists of the thyrotropin-releasing hormone receptor (TRHR) signaling pathway (AID 1346891; calls by dose curve;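 note: HEK293 cells expressing TRHR with calcium dye readout; series mostly up to about 58 µM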). Summed up:
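Agonist-mode calcium mobilisation screen: TRHR-transfected HEK293 cells cultured overnight (18 h), dye-loaded for 2 h at 37 °C, exposed to compounds, and monitored by fluorescence for 3 min.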

A short description of assay [10]: Human pregnane X receptor (PXR) small molecule agonists, qHTS cell viability counter screen (AID 1346977). Note: nearly all actives have a fitted effect of over 50% in size. Summed up: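 Measures live-cell protease fluorescence (CellTiter-Fluor) in PXR-Luc HepG2 cells treated 24hr with compounds at 37C. Cells had 5hr to attach before pin transfer of DMSO solutions.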
Assay [11] can be described thus: Caspase-3/7 induction in HepG2 cells by small molecules, qHTS assay (AID 1346978). Note: nearly all actives have a fitted effect of over 15% in size. Summed up: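 Caspase-3/7 induction was measured by Caspase-Glo 3/7 luminescence (30 min, room temperature) after a 17 hr compound exposure of wild-type HepG2 cells seeded at 2,000 per well and pre-incubated 5 hr.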
Assay [12] in a line: Caspase-3/7 induction in CHO-K1 cells by small molecules, qHTS cell viability counter screen (AID 1346979). Note: nearly all actives have a fitted effect of over 35% in size. A digest of the protocol:
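In the same wells as the caspase read, viability of compound-treated wild-type CHO-K1 cells was assessed using CellTiter-Fluor, added after 16hr at 37C and measured by fluorescence following 1hr further incubation.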

Assay [13] can be described thus: Caspase-3/7 induction in HepG2 cells by small molecules, qHTS cell viability counter screen (AID 1346981). Note: series mostly up to about 92 µM; nearly all actives have a fitted effect of over 30% in size. Summed up: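 HepG2, WT, 2,000 cells/well; 5 hr pre-incubation 37 C/5% CO2; compound pin-transferred from DMSO; 16 hr exposure; CellTiter-Fluor, 1 hr; fluorescence read.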
Assay [14] concerns the target Nuclear receptor subfamily 1 group I member 2 (Homo sapiens) (UniProt O75469). The assay is described as follows: Human pregnane X receptor (PXR) small molecule agonists, qHTS assay (AID 1346982). Note: nearly all actives have a fitted effect of over 35% in size. Summed up: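 Luciferase signal from ONE-Glo (30 min, room temperature) measured activation of hPXR-driven CYP3A4 reporter expression in PXR-Luc HepG2 cells treated with compounds for 24 hr at 37 C.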

Assay [15] concerns the target Cytochrome P450 2D6 (Homo sapiens) (UniProt P10635). Briefly: Cytochrome P450 Family 2 Subfamily D Member 6 (CYP2D6) small molecule antagonists: luciferase reporter qHTS assay (AID 1671196). Note: nearly all actives have a fitted effect of over 50% in size. Note: potency is the fitted concentration of half-maximal effect. A digest of the protocol: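 Read-out is luminescence from luciferin formed by CYP2D6 turnover of a proluciferin substrate, recorded as relative luminescence units. Reactions ran 1 h at room temperature after NADPH regeneration solution was added.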
For orientation: A reporter such as luciferase makes a cellular process visible.

Assay [16] can be described thus: qHTS assay to identify small molecule agonists of the TGF-beta/Smad signaling pathway (AID 1346859; active = well fitted activation curve with a large enough effect in the signal ratio in the repeat runs, not every such curve was filed as active; the % refers to the signal ratio; note: series mostly up to about 77 µM). A digest of the protocol: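 Smad-responsive beta-lactamase reporter cells (HEK 293T) received compounds from DMSO stocks after overnight attachment, were incubated 5 hr, then treated 2 hr with FRET substrate before dual-emission fluorescence measurement (405 nm excitation).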

Assay [17] can be described thus: Caspase-3/7 induction in CHO-K1 cells by small molecules, qHTS assay (AID 1346980). Note: nearly all actives have a fitted effect of over 15% in size. A digest of the protocol:
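Luminescent Caspase-Glo 3/7 read (30min, room temperature) quantified apoptosis induction. Cells were wild-type CHO-K1, treated with compound for 17hr at 37 C and 5% CO2.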

Assay [18] concerns the target Nuclear receptor subfamily 1 group I member 2 (Rattus norvegicus) (UniProt Q9R1A7). The assay is described as follows: Rat pregnane X receptor (rPXR) activation by small molecules, qHTS assay (AID 1346983). Note: nearly all actives have a fitted effect of over 20% in size. Particulars: rPXR luciferase reporter cells, One-Glo luminescence, 24 h; stronger effect = higher value. Summed up: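 Luminescent readout (One-Glo luciferase, 30 min room temperature) followed 24 hr compound treatment at 37 C of rPXR cells plated 2,000 per well and preincubated 5hr; qHTS format with compounds delivered in DMSO.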

For assay [19], the target named is Nuclear receptor subfamily 1 group I member 2 (Homo sapiens) (UniProt O75469). The assay is described as follows: Human pregnane X receptor (PXR) activation by small molecules, qHTS assay (AID 1346985). Note: nearly all actives have a fitted effect of over 40% in size. Summed up:
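DPX-2 cells (HepG2 co-transfected with a PXR response element and a CYP3A4-promoter luciferase construct) were seeded at 2,000 per well, rested 5 hr at 37C, then exposed to DMSO-dissolved compounds for 24 hr. Activation was read as luciferase luminescence.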

Consider 9 compounds from PubChem BioAssay (Tox21).

Unmarked numbers belong to inactive results. Inconclusive results are not listed. Activity calls are given as the source filed them. Unless noted, calls come from the whole dose curve; as a rule, active = well fitted curve in the direction sought with a large enough effect in the repeat runs; inconclusive = weak or mixed curves; inactive = no such curve, though single readings can be large; an effect the other way counts as inactive or inconclusive.
% is set by controls: 0 for no effect and ±100 for the full control effect.

Sequence of Nuclear receptor subfamily 1 group I member 2 (Homo sapiens) (O75469 whole entry, looked up): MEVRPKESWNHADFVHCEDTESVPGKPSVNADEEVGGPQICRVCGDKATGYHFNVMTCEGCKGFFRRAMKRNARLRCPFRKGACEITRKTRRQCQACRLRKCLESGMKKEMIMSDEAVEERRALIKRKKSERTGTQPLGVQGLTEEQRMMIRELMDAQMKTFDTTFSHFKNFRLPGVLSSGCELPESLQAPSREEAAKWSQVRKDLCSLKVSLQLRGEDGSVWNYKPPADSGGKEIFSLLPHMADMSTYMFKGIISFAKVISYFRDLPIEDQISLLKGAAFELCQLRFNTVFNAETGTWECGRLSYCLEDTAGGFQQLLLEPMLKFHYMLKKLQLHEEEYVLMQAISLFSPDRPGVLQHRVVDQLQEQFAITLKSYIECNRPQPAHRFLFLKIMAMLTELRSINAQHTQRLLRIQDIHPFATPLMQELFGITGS
Sequence of Cytochrome P450 2D6 (Homo sapiens) (P10635 whole entry, looked up): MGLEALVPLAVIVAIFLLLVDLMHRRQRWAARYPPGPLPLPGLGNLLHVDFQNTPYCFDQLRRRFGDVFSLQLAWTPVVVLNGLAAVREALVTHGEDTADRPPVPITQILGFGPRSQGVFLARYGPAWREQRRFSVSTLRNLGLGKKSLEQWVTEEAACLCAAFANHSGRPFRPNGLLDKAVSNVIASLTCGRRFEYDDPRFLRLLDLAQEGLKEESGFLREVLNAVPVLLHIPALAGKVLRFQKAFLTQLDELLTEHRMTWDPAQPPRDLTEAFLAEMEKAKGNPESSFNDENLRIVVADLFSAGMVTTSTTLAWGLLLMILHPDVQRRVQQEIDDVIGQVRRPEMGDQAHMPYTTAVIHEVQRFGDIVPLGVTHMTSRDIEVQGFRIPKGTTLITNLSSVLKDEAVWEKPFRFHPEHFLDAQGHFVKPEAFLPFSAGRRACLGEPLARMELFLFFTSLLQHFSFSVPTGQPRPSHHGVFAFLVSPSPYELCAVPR
Sequence of Progesterone receptor (Homo sapiens) (P06401 whole entry, looked up): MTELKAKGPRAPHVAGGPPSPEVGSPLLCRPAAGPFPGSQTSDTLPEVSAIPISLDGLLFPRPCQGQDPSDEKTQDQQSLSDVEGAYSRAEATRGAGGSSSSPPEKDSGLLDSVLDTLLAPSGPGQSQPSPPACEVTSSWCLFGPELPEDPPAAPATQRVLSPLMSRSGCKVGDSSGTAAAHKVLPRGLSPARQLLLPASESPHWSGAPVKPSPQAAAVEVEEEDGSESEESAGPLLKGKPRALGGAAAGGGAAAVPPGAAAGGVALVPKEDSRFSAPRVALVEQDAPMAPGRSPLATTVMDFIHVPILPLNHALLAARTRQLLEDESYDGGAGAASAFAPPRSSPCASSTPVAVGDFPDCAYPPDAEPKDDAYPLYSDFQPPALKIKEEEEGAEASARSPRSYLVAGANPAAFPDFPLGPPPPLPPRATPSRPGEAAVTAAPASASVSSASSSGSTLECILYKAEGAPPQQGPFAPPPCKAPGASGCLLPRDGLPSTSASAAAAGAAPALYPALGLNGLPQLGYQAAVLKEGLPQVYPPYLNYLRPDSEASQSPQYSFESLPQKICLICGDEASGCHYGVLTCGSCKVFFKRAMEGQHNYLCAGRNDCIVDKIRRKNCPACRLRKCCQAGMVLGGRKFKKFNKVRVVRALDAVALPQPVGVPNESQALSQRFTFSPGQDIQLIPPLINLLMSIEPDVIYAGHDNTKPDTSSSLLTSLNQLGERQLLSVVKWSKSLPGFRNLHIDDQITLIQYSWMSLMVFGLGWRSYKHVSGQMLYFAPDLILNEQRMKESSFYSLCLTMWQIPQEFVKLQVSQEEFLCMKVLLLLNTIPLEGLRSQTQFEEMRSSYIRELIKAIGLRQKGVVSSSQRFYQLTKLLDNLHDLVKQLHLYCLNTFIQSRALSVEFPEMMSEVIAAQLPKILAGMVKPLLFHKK
Sequence of Thyrotropin-releasing hormone receptor (Homo sapiens) (P34981 whole entry, looked up): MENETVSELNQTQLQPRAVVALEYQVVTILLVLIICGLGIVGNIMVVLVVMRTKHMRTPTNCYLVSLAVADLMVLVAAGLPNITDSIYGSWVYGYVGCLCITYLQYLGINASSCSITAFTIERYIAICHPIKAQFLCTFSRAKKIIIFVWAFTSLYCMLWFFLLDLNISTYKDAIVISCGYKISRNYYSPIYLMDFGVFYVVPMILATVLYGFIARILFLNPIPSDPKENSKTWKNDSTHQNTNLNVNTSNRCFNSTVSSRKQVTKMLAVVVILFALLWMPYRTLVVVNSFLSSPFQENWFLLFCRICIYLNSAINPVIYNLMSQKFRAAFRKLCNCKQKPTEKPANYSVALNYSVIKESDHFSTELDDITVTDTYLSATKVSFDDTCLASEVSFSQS
Sequence of Nuclear receptor subfamily 1 group I member 2 (Rattus norvegicus) (Q9R1A7 whole entry, looked up): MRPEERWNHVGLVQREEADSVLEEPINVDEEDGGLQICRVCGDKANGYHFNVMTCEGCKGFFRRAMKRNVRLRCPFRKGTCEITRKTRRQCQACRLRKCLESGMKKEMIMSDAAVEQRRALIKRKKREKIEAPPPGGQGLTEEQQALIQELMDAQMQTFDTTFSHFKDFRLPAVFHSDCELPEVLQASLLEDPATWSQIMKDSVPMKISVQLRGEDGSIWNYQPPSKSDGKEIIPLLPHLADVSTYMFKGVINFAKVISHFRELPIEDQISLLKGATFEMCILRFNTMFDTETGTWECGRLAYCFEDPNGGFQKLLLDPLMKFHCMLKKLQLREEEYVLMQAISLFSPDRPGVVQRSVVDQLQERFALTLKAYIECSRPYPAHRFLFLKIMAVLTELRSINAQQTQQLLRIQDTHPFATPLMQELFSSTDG

With `Cc1cccc2cccnc12`, the Potency result in assay [1], in assay [2], in [3], in [4], in assay [5] and in assay [6] was “inactive” throughout. The Potency result in assay [7], in assay [8], in assay [10], in assay [11], in [12] and in [13] was “inactive” each time. The Potency entry in assay [14] and in [15] was “inactive” each time. Moreover, in [9], the compound was classed as inactive.

Take `COC(C)=O`: the Potency entry in [1], in assay [2], in assay [3], in [4], in assay [5] and in assay [6] was “inactive” throughout. For the same compound, the Potency result in assay [16], in assay [10], in assay [12], in assay [17], in assay [13] and in assay [14] was “inactive” in each case. Further, the Potency result in [15] is “inactive”.

As to `O=c1[nH]c(=O)n([C@H]2C[C@H](O)[C@@H](CO)O2)cc1F`, the Potency result in assay [1], in assay [2], in assay [3], in assay [4], in assay [5] and in assay [6] was “inactive” throughout. For the same compound, the Potency entry in assay [16], in [8], in assay [10], in [11], in [12] and in [17] was “inactive” in each case. The Potency result in assay [13] and in assay [15] was “inactive” throughout. In assay [9], the compound was classed as inactive. Also, the max activation in [18] is -2.43%.

Turning to `CC(CO)Oc1ccccc1` (stereo not given), the Potency entry in assay [1], in assay [2], in [3], in [4], in [5] and in assay [6] was “inactive” each time. Also, the Potency result in assay [16], in assay [8], in [11], in [12], in [17] and in assay [13] was “inactive” throughout. Besides, in [14], the Potency entry was “inactive”. In addition, the result in assay [9] was inactive. The Potency in [15] was 41.2 µM (active).

Regarding `CCc1ccc(Br)cc1`, the Potency entry in assay [1], in [2], in assay [3], in assay [4], in assay [5] and in assay [6] was “inactive” throughout. In addition, the Potency result in assay [7], in assay [10], in assay [11], in assay [12], in assay [17] and in assay [13] was “inactive” each time. Further, the Potency result in [14] and in [15] was “inactive” throughout.

Take `O=C(O)c1cccc(C(F)(F)F)c1`: the Potency result in [1], in assay [2], in assay [3], in assay [4], in [5] and in [6] was “inactive” each time. In addition, the Potency result in assay [7], in [11], in assay [12], in [17], in assay [13] and in assay [14] was “inactive” each time. The Potency result in [15] is “inactive”.

Regarding `OC[C@@H](O)[C@@H](O)CO`, the Potency entry in assay [1], in assay [2], in [3], in assay [4], in [5] and in assay [6] was “inactive” each time. Moreover, the Potency result in assay [8], in assay [10], in assay [12], in assay [17], in assay [13] and in [14] was “inactive” in each case. The Potency result in [15] is “inactive”. Also, the call in [9] was inactive.

For the compound `O[C@@H]([C@H](O)[C@H](O)CBr)[C@H](O)CBr`, the Potency result in [1], in [2], in assay [3], in assay [4], in assay [5] and in assay [6] was “inactive” throughout. Further, the Potency result in [16], in assay [10], in assay [11], in [12], in assay [17] and in assay [13] was “inactive” throughout. Besides, the Potency entry in [19] and in [15] was “inactive” throughout. The max activation in [18] is -0.988%.

For the compound `COc1cc(C)ccc1O`, the Potency entry in [1], in [2], in [3], in assay [4], in assay [6] and in assay [7] was “inactive” in each case. Also, the Potency result in assay [16], in [8], in assay [10], in assay [11], in assay [12] and in [17] was “inactive” throughout. In addition, the Potency result in assay [14] and in assay [15] was “inactive” each time. The call in [9] was inactive.
